Source: publication PMC5540273 (PLoS ONE, 2017)
Like-named read-outs stand apart in the source and are kept apart here.

Tests used:
DCAMKL2 = system: T1, DCAMKL2; conditions: concentration: 1 μM, replicates: in singlicate; n = 1
T1 construct: gene DCLK2

DCAMKL3 = system: T2, DCAMKL3; conditions: concentration: 1 μM, replicates: in singlicate; n = 1
T2 construct: gene DCLK3

DDR1 = conditions: concentration: 1 μM, replicates: in singlicate; n = 1
DDR2 = conditions: concentration: 1 μM, replicates: in singlicate; n = 1
DLK = system: T3, DLK; conditions: concentration: 1 μM, replicates: in singlicate; n = 1
T3 construct: gene MAP3K12

DMPK2 = system: T4, DMPK2; conditions: n = 1
T4 construct: gene CDC42BPG

DMPK = conditions: concentration: 1 μM, replicates: in singlicate; n = 1
DRAK1 = system: T5, DRAK1; conditions: concentration: 1 μM, replicates: in singlicate; n = 1
T5 construct: gene STK17A

DRAK2 = system: T6, DRAK2; conditions: concentration: 1 μM, replicates: in singlicate; n = 1
T6 construct: gene STK17B

DYRK1A = conditions: concentration: 1 μM, replicates: in singlicate; n = 1
DYRK1B = conditions: concentration: 1 μM, replicates: in singlicate; n = 1
DYRK2 = conditions: concentration: 1 μM, replicates: in singlicate; n = 1
EGFR = conditions: concentration: 1 μM, replicates: in singlicate; n = 1
EIF2AK1 = conditions: concentration: 1 μM, replicates: in singlicate; n = 1
EPHA1 = conditions: concentration: 1 μM, replicates: in singlicate; n = 1
EPHA2 = conditions: concentration: 1 μM, replicates: in singlicate; n = 1
EPHA3 = conditions: concentration: 1 μM, replicates: in singlicate; n = 1
EPHA4 = conditions: concentration: 1 μM, replicates: in singlicate; n = 1
EPHA5 = conditions: concentration: 1 μM, replicates: in singlicate; n = 1
EPHA6 = conditions: concentration: 1 μM, replicates: in singlicate; n = 1
[1] = concentration: 1 μM, replicates: in singlicate
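Note: KINOMEscan kinase panel screen.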

SMILES: COc1ccc(Nc2nccc(N3CCC(NC(=O)Nc4cccc(OC)c4)C3)n2)cc1 (stereo not shown) [GSK1379742]
- %Inh (DCAMKL2): 0%
- %Inh (DCAMKL3): 13%
- %Inh (DDR1): 8%
- %Inh (DDR2): 24%
- %Inh (DLK): 46%
- %Inh (DMPK2; [1]): 0%
- %Inh (DMPK): 0%
- %Inh (DRAK1): 8%
- %Inh (DRAK2): 0%
- %Inh (DYRK1A): 4%
- %Inh (DYRK1B): 0%
- %Inh (DYRK2): 0%
- %Inh (EGFR): 20%
- %Inh (EIF2AK1): 0%
- %Inh (EPHA1): 10%
- %Inh (EPHA2): 0%
- %Inh (EPHA3): 0%
- %Inh (EPHA4): 1%
- %Inh (EPHA5): 0%
- %Inh (EPHA6): 8%

SMILES: CCn1c(-c2nonc2N)nc2c(C#CC(C)(C)O)ncc(OCCCCN)c21.O=C(O)C(F)(F)F.O=C(O)C(F)(F)F [GSK507274]
- %Inh (DCAMKL2): 34%
- %Inh (DCAMKL3): 98.7%
- %Inh (DDR1): 0%
- %Inh (DDR2): 0%
- %Inh (DLK): 1%
- %Inh (DMPK2; 1 µM): 0%
- %Inh (DMPK): 0%
- %Inh (DRAK1): 0%
- %Inh (DRAK2): 2%
- %Inh (DYRK1A): 25%
- %Inh (DYRK1B): 0%
- %Inh (DYRK2): 8%
- %Inh (EGFR): 9%
- %Inh (EIF2AK1): 27%
- %Inh (EPHA1): 20%
- %Inh (EPHA2): 43%
- %Inh (EPHA3): 38%
- %Inh (EPHA4): 8%
- %Inh (EPHA5): 0%
- %Inh (EPHA6): 20%

SMILES: COc1ccc(CNC(=O)NC2CCN(c3ccnc(Nc4ccc(F)cc4)n3)CC2)cc1 [GSK1379788]
- %Inh (DCAMKL2): 0%
- %Inh (DCAMKL3): 5%
- %Inh (DDR1): 0%
- %Inh (DDR2): 32%
- %Inh (DLK): 34%
- %Inh (DMPK2; [1]): 0%
- %Inh (DMPK): 0%
- %Inh (DRAK1): 0%
- %Inh (DRAK2): 0%
- %Inh (DYRK1A): 0%
- %Inh (DYRK1B): 0%
- %Inh (DYRK2): 0%
- %Inh (EGFR): 13%
- %Inh (EIF2AK1): 0%
- %Inh (EPHA1): 7%
- %Inh (EPHA2): 1%
- %Inh (EPHA3): 1%
- %Inh (EPHA4): 0%
- %Inh (EPHA5): 0%
- %Inh (EPHA6): 0%

SMILES: CN(C)S(=O)(=O)c1cc(-c2ccc3nccc(-c4cccc(S(N)(=O)=O)c4)c3c2)cnc1N [GSK1669921]
- %Inh (DCAMKL2): 6%
- %Inh (DCAMKL3): 0%
- %Inh (DDR1): 100%
- %Inh (DDR2): 5%
- %Inh (DLK): 0%
- %Inh (DMPK2; [1]): 0%
- %Inh (DMPK): 10%
- %Inh (DRAK1): 0%
- %Inh (DRAK2): 0%
- %Inh (DYRK1A): 37%
- %Inh (DYRK1B): 0%
- %Inh (DYRK2): 44%
- %Inh (EGFR): 18%
- %Inh (EIF2AK1): 8%
- %Inh (EPHA1): 10%
- %Inh (EPHA2): 9%
- %Inh (EPHA3): 0%
- %Inh (EPHA4): 20%
- %Inh (EPHA5): 0%
- %Inh (EPHA6): 18%

SMILES: COc1cccc(-c2ccc3c(NC(=O)C4CC4)n[nH]c3n2)c1 [SB-710903]
- %Inh (DCAMKL2): 0%
- %Inh (DCAMKL3): 6%
- %Inh (DDR1): 0%
- %Inh (DDR2): 52%
- %Inh (DLK): 72%
- %Inh (DMPK2; [1]): 0%
- %Inh (DMPK): 0%
- %Inh (DRAK1): 2%
- %Inh (DRAK2): 4%
- %Inh (DYRK1A): 52%
- %Inh (DYRK1B): 0%
- %Inh (DYRK2): 73%
- %Inh (EGFR): 20%
- %Inh (EIF2AK1): 5%
- %Inh (EPHA1): 20%
- %Inh (EPHA2): 0%
- %Inh (EPHA3): 0%
- %Inh (EPHA4): 20%
- %Inh (EPHA5): 0%
- %Inh (EPHA6): 23%
